Source: PubChem BioAssay (The Scripps Research Institute Molecular Screening Center)
ssDAF12 agonist: S. stercoralis DAF-12 nuclear receptor activators, primary screen, cell-based, luminescence, HEK293, GRIP1 co-expression, lit1-tk-luc; Nuclear hormone receptor DAF-12 (Strongyloides stercoralis); HEK293 ssDAF-12/GRIP1 lit1-tk-luc reporter; % of 3 µM dafachronic acid response; activation, % at 6.8 µM; 1% of 370,000 active; AID 652126, 2013;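 active means activation above the mean over all tested compounds plus 3 SD, cut at about 0.9% in these data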;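 further: 0% = DMSO-only wells and 100% = 3 µM delta7-dafachronic acid wells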
hgDAF-12 ag: H. glycines DAF-12 receptor agonists, primary screen, cell-based, luminescence, HEK293, GAL4 fusion, UAS-luciferase. Nuclear hormone receptor DAF-12 (Heterodera glycines), GAL4 fusion. HEK293 GAL4-hgDAF12 UAS-luciferase reporter, agonist luminescence; normalized to butyrate control. activation, % at 6.8 µM. 1.8% of 370,000 active. AID 687014, 2013;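 active means activation above a cutoff set at the mean of all screened compounds plus 3 SD, cut at about 10% in these data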;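 further: 0% = DMSO wells and 100% = sodium butyrate wells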
DAX1 inh-1: DAX1 (NR0B1) inhibitors, primary screen, cell-based, HEK293, Gal4-DAX1, luciferase luminescence; HEK293 Gal4-DAX1 luciferase reporter; Nuclear receptor subfamily 0 group B member 1 (Homo sapiens), P51843; inhibition, % at 6.75 µM; 0.99% of 340,000 active;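 active means inhibition above the mean over all tested compounds plus 3 SD, cut at about 4.2% in these data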;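 further: 0% = DAX1-transfected cells with DMSO and 100% = empty-vector control cells with DMSO; inhibition shows as a rise in luminescence from relieved DAX1 repression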
hcDAF-12 act: H. contortus DAF-12 nuclear receptor activators, primary screen, cell-based, luminescence, HEK293, lit1-tk-luc reporter. activation, % at 6.8 µM. AID 652067, 2013. HEK293 hcDAF-12 lit1-tk-luc reporter; 0% DMSO, 100% Δ7-dafachronic acid. 1.4% of 370,000 active;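 active means activation above the mean of all tested compounds plus 3 SD, cut at about 5.5% in these data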;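 further: 100% = response to 3 µM Δ7-dafachronic acid high control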
DAX1 inh-2: DAX1 (NR0B1) inhibitors on StAR promoter, primary screen, cell-based, luminescence, SF-1 (NR5A1), full-length DAX-1; 1.1% of 370,000 active; HEK293T StAR-luciferase reporter, SF-1/DAX-1 repression relief; inhibition, % at 6.8 µM;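 active means inhibition above the mean over all tested compounds plus 3 SD, cut at about 3.6% in these data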;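 further: 0% = DAX-1 cells with DMSO and 100% = cells lacking DAX-1 with DMSO; higher inhibition means more luminescence from relief of DAX-1 repression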
SMARCA2 act: SMARCA2 (BRM) function activators, primary screen, cell-based, luminescence, high throughput | activation, % at 9.1 µM | 1% of 370,000 active | AID 652017, 2013 | MG213 cells, MMTV-luciferase reporter, dexamethasone, overnight; in the data active means activation above about 7.8%;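 further: 0% = vehicle wells and 100% = reference activator wells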
DAX1 inh confirm: DAX1 (NR0B1) inhibitors relieving SF-1 repression, confirmation, cell-based, luminescence, HEK293T, full-length DAX-1, SF-1 activated StAR promoter. shares compounds with DAX1 inh-2. HEK293T StAR-promoter luciferase reporter, SF-1/DAX-1 repression. inhibition, % at 6.8 µM. 87% of 2,400 active. AID 652134, 2013;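 active means inhibition above the average of every tested compound plus 3 SD, cut at about 3.8% in these data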;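 further: 0% = DAX-1 cells with DMSO and 100% = no DAX-1 control cells with DMSO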
Target sequence (P51843 whole entry, looked up): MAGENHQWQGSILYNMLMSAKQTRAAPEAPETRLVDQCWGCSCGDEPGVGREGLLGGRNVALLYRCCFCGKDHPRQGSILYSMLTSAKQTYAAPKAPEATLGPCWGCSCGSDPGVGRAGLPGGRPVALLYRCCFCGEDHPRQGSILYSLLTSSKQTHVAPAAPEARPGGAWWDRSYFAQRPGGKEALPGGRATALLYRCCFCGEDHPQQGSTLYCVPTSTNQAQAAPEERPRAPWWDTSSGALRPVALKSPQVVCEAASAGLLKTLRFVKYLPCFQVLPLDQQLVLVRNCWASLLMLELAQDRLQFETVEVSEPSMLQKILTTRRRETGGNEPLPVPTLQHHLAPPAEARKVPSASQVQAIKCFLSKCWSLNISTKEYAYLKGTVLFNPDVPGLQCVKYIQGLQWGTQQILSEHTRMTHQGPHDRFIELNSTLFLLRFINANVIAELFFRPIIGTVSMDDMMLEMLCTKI
SF1 mutant ctr: StAR reporter signal changes without DAX1, counter-screen for DAX1 inhibitor project, cell-based, luminescence, AF-2 mutant SF-1, transactivation; inhibition, % at 6.8 µM; HEK293 StAR-luciferase, SF-1 AF2 mutant; 78% of 2,400 active; shares compounds with DAX1 inh-2;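 active means inhibition above the mean of all tested compounds plus 3 SD, cut at about 3% in these data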;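 further: 0% = DAX-1 transfected cells with DMSO and 100% = cells without DAX-1 with DMSO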
LXR ag: LXR agonists, Gal4 luciferase reporter, confirmation, counter-screen for hcDAF-12 agonist project, cell-based, luminescence, HEK293, H. contortus campaign | shares compounds with hcDAF-12 act | HEK293 Gal4-LXR tk-luc reporter, 24 h; normalized: DMSO 0%, positive control 100% | activation, % at 6.8 µM | 3,400 tested, under 10 active;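 active means mean percent activation of the reporter above a cutoff set as the average over tested compounds plus their standard deviation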
hcDAF12 ag: H. contortus DAF-12 receptor agonists, confirmation, cell-based, luminescence, HEK293, lit1-tk-luc, triplicate; AID 743032, 2013; HEK293 hcDAF-12 lit1-tk-luc reporter; % of Δ7-dafachronic acid response; shares compounds with hcDAF-12 act; activation, % at 6.8 µM; 61% of 3,400 active;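 active means mean activation across triplicate tests above the threshold derived from the earlier primary screen, cut at about 5.5% in these data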;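 further: 0% = DMSO only wells and 100% = 3 µM Δ7-dafachronic acid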
hgDAF12 ag: H. glycines DAF-12 receptor agonists, confirmation, cell-based, luminescence, HEK293, GAL4-LBD fusion; 80% of 3,300 active; shares compounds with hgDAF-12 ag; HEK293 GAL4-hgDAF12 luciferase reporter, agonist mode; percent of butyrate response; activation, % at 6.8 µM;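 active means mean activation over triplicate wells above the hit cutoff derived from the earlier primary screen, cut at about 11% in these data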;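 further: 0% = DMSO low control and 100% = 2 mM sodium butyrate high control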
LXR ag 2: LXR agonists, Gal4 luciferase reporter, confirmation, counter-screen for hgDAF-12 agonist project, cell-based, luminescence, HEK293, H. glycines campaign | shares compounds with hgDAF-12 ag | 24 h | activation, % at 6.8 µM | 3,300 tested, under 10 active;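 active means mean activation of the triplicate above a set limit carried over from the primary screen, none filed active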
* marks the source's active call; other numbers are inactive results; · = not tested or not shown. The list is not random: actives were taken first. Their share in the collection is about 4.8%.

SMILES	ssDAF12 agonist	hgDAF-12 ag	DAX1 inh-1	hcDAF-12 act	DAX1 inh-2	SMARCA2 act	DAX1 inh confirm	SF1 mutant ctr	LXR ag	hcDAF12 ag	hgDAF12 ag	LXR ag 2
c1ccc(Nc2nc(-c3cccnc3)cs2)nc1	0	18*	1	10*	5.8*	0	7.5*	6.3*	2	8.1*	20*	1
CS(=O)(=O)c1ccc(C(=O)N2CCc3ccccc3C2)cc1	-1	-2	0	2	1	-4	·	·	·	·	·	·
O=C(NC1=NCCS1)c1sc2ccccc2c1Cl	1.1*	21*	1	11*	4.7*	4	12*	7.4*	1	9.7*	15*	1
Cc1ccn2c(c1)nc(=S)n2C(=O)c1ccccc1	1	15*	4.5*	6.7*	6.5*	5	8.0*	1	1	12*	11*	1
O=C(NCc1n[nH]c(=S)n1-c1ccc(Cl)c(Cl)c1)c1cccs1	-1	1	1	-1	0	-3	·	·	·	·	·	·
Cc1ccc(NC(=O)c2ncn(CC(=O)NCc3ccccc3)n2)cc1C	0	5	0	4	1	7	·	·	·	·	·	·
Cc1ccc(NC(=O)c2ccccc2)s1	0	20*	0	6.9*	4.5*	0	15*	11*	1	8.3*	15*	1
NC(=O)C1CC(=O)N(c2ccc(OCc3ccc(Cl)c(Cl)c3)cc2)C1 (configuration not stated)	1	25*	4.5*	5.8*	10*	6	15*	9.3*	·	·	16*	1
Cc1cnc(NC(=O)c2cc3ccccc3o2)s1	1.9*	19*	6.4*	10*	7.3*	1	17*	8.9*	1	14*	15*	1
